From PubChem BioAssay
USP17 block – human USP17-like deubiquitinase inhibition. purified USP17, Ub-rhodamine cleavage fluorescence, 3 h. inhibition, % at 50 µM. actives 6.5% (n = 47,000)
USP30 block – blocks human USP30 ubiquitin-rhodamine cleavage; Q70CQ3; purified USP30, Ub-rhodamine cleavage fluorescence; inhibition, % at 25 µM; actives 5.3% (n = 47,000)
USP8 inh – inhibitors of human USP8 deubiquitinase | P40818 | AID 1645853 | actives 4.2% (n = 47,000) | purified USP8, Ub-rhodamine cleavage fluorescence, 30 min | inhibition, % at 20 µM
USP10 inh – blocks human USP10 ubiquitin-rhodamine cleavage. purified USP10, Ub-rhodamine fluorescence, 60 min. inhibition, % at 20 µM. actives 1.1% (n = 47,000)
USP7 block – inhibitors of human USP7 deubiquitinase | purified USP7, Ub-rhodamine cleavage fluorescence | Q93009 | inhibition, % at 20 µM | actives 0.3% (n = 47,000)
UCHL1 inh – human UCHL1 deubiquitinase inhibition | purified UCHL1, Ub-rhodamine cleavage fluorescence | inhibition, % at 20 µM | actives 0.2% (n = 47,000) | AID 1645859
Numbers without * were called inactive; . = no result shown. The list is not random: actives were taken first. Their share in the collection is about 13%. Rule as the data show it: active = inhibition above about 30%; inactive = the rest.

SMILES | USP17 block | USP30 block | USP8 inh | USP10 inh | USP7 block | UCHL1 inh
Cc1c(-c2noc(-c3ccccn3)n2)nnn1-c1ccc(F)cc1 | 71.7* | 60.5* | -3.6 | -1.7 | -0.4 | -0.9
CCOc1ccccc1C(=O)Oc1ccc2c(C)cc(=O)oc2c1 | 59.4* | 31.0* | 35.3* | 10.1 | -5.6 | -7.3
CCOc1ccc(-c2csc3ncn(CC(=O)NCc4ccccc4)c(=O)c23)cc1 | 36.7* | -86.2 | -9.2 | 1.2 | -1.6 | -2.2
CCOc1ccc(-c2c3c4n(c(-c5ccc(Cl)cc5)cn4c2C(=O)Nc2ccccc2OC)CCCC3)cc1 | -64.8 | -226.7 | -17.1 | -6.3 | -0.3 | -1.7
Cc1cnc(NC(=O)Cn2cnc3ccccc3c2=O)s1 | 39.6* | -1.8 | -1.4 | 1.6 | . | -0.7
N#Cc1ccc(COC(=O)C2(c3ccc(Cl)cc3)CCCC2)cc1 | 23.9 | 10.2 | 16.4 | 7.0 | -12.5 | 5.5
NC(=O)c1ccc(N2CCN(c3ccccc3O)CC2)c([N+](=O)[O-])c1 | 31.6* | -9.9 | 11.6 | 0.8 | . | 3.1
COc1cccc(-n2cnc3cc(C(=O)NCCc4ccccc4)ccc3c2=O)c1 | 0.4 | -21.3 | 53.8* | -5.3 | 23.0 | 4.0
O=C(COc1ccc(Cl)cc1Cl)Nc1ccccc1N1CCCC1 | 9.7 | 16.6 | 17.5 | 10.7 | 0.2 | 7.4
COc1ccc(-c2cnn(-c3ccc(NC(=O)Nc4cccc(C(F)(F)F)c4)cc3)c2)cc1 | . | 13.3 | 31.3* | 23.8 | 20.2 | 1.9
Cc1ccc(-c2ncc(C(=O)NC(C)c3ccccn3)c(-c3ccncc3)n2)cc1 (configuration not stated) | -42.3 | -141.2 | 5.6 | -3.4 | -12.8 | -15.7
CCc1ccccc1NC(=O)N1CC(C(=O)NC)C2(CCCC2)C1 (configuration not stated) | 9.2 | 14.5 | 11.1 | -0.4 | 4.0 | -0.7
O=C(Nc1cc(F)ccc1F)c1ccn(COc2ccc(F)c(Cl)c2)n1 | 46.2* | 69.8* | 23.1 | 6.2 | 10.9 | 4.4
COCCn1c(=O)[nH]c2cc(-c3nc(-c4ccccc4)no3)ccc2c1=O | 21.3 | 26.3 | 3.2 | 0.3 | 8.1 | 3.1
c1ccc(-c2noc(NC3CCCC3)n2)cc1 | -4.7 | -3.7 | -1.5 | 7.6 | -10.6 | -0.8
CC(NC(=O)c1ccc2noc(-c3ccc(F)cc3)c2c1)c1ccccc1 (configuration not stated) | -9.5 | -46.3 | -0.1 | 0.7 | 2.5 | 0.6
Fc1ccc(Cn2cc(-c3noc(-c4ccco4)n3)nn2)cc1 | -3.9 | -137.2 | -4.8 | -3.3 | -8.7 | -0.3
Cc1cccc(NS(=O)(=O)c2ccc3c(c2)C(=O)N(C)c2ncccc2O3)c1 | 3.0 | -0.7 | 8.2 | 6.0 | 1.2 | 1.3
Cc1[nH]c(C(=O)NC2CCCCCC2)c(C)c1S(=O)(=O)N1CCCC1 | 43.0* | -34.4 | 38.7* | 8.3 | 13.1 | 1.4
NC(=O)c1nc(C2CCCCC2)nc2c1[nH]c(=O)n2-c1ccc2c(c1)OCO2 | -3.6 | -29.4 | 3.3 | 4.2 | 8.7 | 3.2
Cc1cc(C(=O)N2CC[C@H]3NC(=O)c4ccccc4OCCCCC[C@H]3C2)no1 | -7.5 | -0.2 | -2.4 | 1.4 | -1.3 | -0.3
CCOCC(=O)N1CCOC[C@]2(CN(Cc3ccco3)C[C@H]2C)C1 | -11.4 | . | -3.3 | -1.5 | 3.1 | 0.4
O=C1N[C@@H]2[C@@H](O)[C@@H](O)[C@@H](O)[C@@H](CO)N2C1=O | -1.9 | 0.3 | -1.3 | 1.5 | 0.8 | -1.2
O=C(CCCn1c(=O)c2ccccc2n(Cc2ccccc2)c1=O)NCc1ccco1 | 17.2 | 9.5 | 15.1 | 6.8 | -4.5 | 0.9
C/C=C\C1=CC(=O)[C@]23C[C@H]2[C@]2(C)CO[C@@]1(O)[C@@]3(O)O2 | 52.4* | -136.6 | -321.4 | -10.2 | -114.4 | -85.6
SMILES | USP17 block | USP30 block | USP8 inh | USP10 inh | USP7 block | UCHL1 inh
O=C(NCc1cc2ccccc2[nH]1)c1ccc(COc2ccc(Br)cc2)cc1 | 9.5 | -58.4 | 55.0* | -9.6 | -33.2 | -19.1
O=C(NC(c1ccccc1)c1ccccc1)C(c1ccc(Cl)cc1Cl)N(Cc1ccccc1)C(=O)c1ccccn1 (configuration not stated) | 0.1 | 22.1 | 9.2 | 8.4 | 10.1 | 7.4
Cc1ccc(CNC(=O)CN2C(=O)c3ccccc3C2c2c(-c3ccccc3)[nH]c3ccccc23)o1 (configuration not stated) | 36.6* | -15.2 | 22.5 | -9.8 | -4.4 | 3.5
c1cncc(CN2CCCC2c2ccnc(Nc3cnccn3)n2)c1 (configuration not stated) | 4.0 | 0.8 | 0.8 | 0.4 | -0.9 | -3.5
COc1ccc(C(=O)N2CCN(CC3CC4C=CC3C4)CC2)cc1 (configuration not stated) | 3.0 | 3.1 | 3.5 | -1.6 | -2.8 | -4.0
Cn1c(=O)cc(C(=O)Nc2cc(C(F)(F)F)cc(C(F)(F)F)c2)[nH]c1=O | 21.2 | 36.1* | 20.0 | 12.5 | 8.6 | 0.9
Cc1ccc(CNC(=O)CCc2c(C)nn(-c3cc(N4CCOCC4)ncn3)c2C)cc1 | -0.8 | -8.3 | -0.8 | -3.7 | 11.1 | 4.6
COc1ccc([C@H]2Oc3cc(OC)cc(O)c3C(=O)[C@@H]2[C@@H]2C(=O)c3c(O)cc(O)cc3O[C@H]2c2ccc(OC)cc2)cc1 | 40.6* | 0.0 | 18.9 | 67.8* | 25.6 | 10.3
COc1ccc(-c2noc(-c3nnn(-c4ccccc4Cl)c3C)n2)cc1 | 4.2 | 8.8 | 3.8 | 3.5 | 0.7 | 3.8
CSc1nc2nc(C)c(C/C=C/c3ccccc3)c(=O)n2[nH]1 | . | 39.5* | 22.1 | 9.8 | 1.4 | -0.1
Cc1ccc(-n2nnc(C(=O)O)c2-c2ccccn2)cc1 | -6.0 | -10.5 | -0.3 | -0.4 | 0.8 | -1.8
CC(=O)Nc1ccc(NC(=O)N[C@H]2C[C@H]3CN(C)c4ccccc4CN3C2)cc1 | -2.0 | -30.7 | 3.0 | -2.3 | 1.8 | -2.0
O=C(CSc1nnc(C2CC2)n1Cc1ccccc1)Nc1ccc(N2CCCC2=O)cc1 | 44.0* | 28.6 | 17.3 | 1.1 | 0.4 | -1.0
O=C(Cc1cc(-c2ccccc2)on1)NCc1c(F)cccc1F | 53.5* | 23.1 | 21.4 | -0.7 | 3.9 | -0.3
CCOC(=O)c1cnc(Sc2ccc([N+](=O)[O-])cn2)nc1N | -1.1 | 5.7 | -79.5 | 1.4 | 11.6 | 4.5
NS(=O)(=O)c1ccc(CCNc2ccn3nc(-c4ccccc4)cc3n2)cc1 | 31.0* | 23.5 | -29.5 | 2.2 | 0.9 | 3.2
COc1ccc(-c2nonc2NC(=O)C(c2ccccc2)c2ccccc2)cc1OC | 0.0 | 50.6* | 20.8 | 6.4 | 7.6 | 6.9
CC(C)c1nc(CNC(=O)C2CCCCC2)no1 | 36.5* | 10.3 | 24.8 | -0.5 | 3.6 | 0.3
CC(C)C[C@H](NC(=O)c1ccc2nc(-n3cccc3)sc2c1)C(=O)NCc1ccco1 | -16.9 | -158.7 | 53.4* | 13.5 | -1.7 | -3.1
